Some test systems named below: NCI-H23 lung; NCI-H226 lung; NCI-H322M lung; HOP-62 NSCLC; NCI-H460 lung; NCI-H522 lung; A549/ATCC NSCLC; 786-0 renal; COLO 205 colon; DU-145 prostate; K-562 leukemia; MALME-3M melanoma; MDA-MB-231 breast; RXF 393 renal; SF-268 CNS; SF-295 CNS; SF-539 CNS; UACC-257 melanoma; M14 melanoma; HOP-92 NSCLC.
Assay in all cases: NCI-60 one-dose screen, 48 h (100 = growth as untreated, 0 = no growth, -100 = all killed)
Holding throughout (conditions): 10 µM unless noted

This note sets out measurements from PubChem BioAssay (NCI).

The panel holds about 83,000 compounds, 20% with a hit somewhere; the sample as a whole holds those more often.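 The endpoint reported here, percent growth, reads 100 for growth as untreated, 0 for no net growth and -100 for all cells dead.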 A number with no mark means an inactive call. Activity calls are given as the source filed them. The calls were made as follows: active = growth percent below 10; inactive = the rest.

Take `COc1cc(C(=O)c2c(-c3ccccc3)oc3c(OC)cccc23)cc(OC)c1O`: the growth is 34% in the assay with NCI-H23 lung; -0.617% (active) in the assay on NCI-H226 lung; 56.2% with NCI-H322M lung; 31.8% with HOP-62 NSCLC; 3.99% (active) with NCI-H460 lung; 13.1% in the assay on NCI-H522 lung. The growth was 20.2% in the assay with A549/ATCC NSCLC; 33.4% in the assay on 786-0 renal; 7.65% (active) in the assay on COLO 205 colon; 23% with DU-145 prostate; 13.4% with K-562 leukemia; 47.4% with MALME-3M melanoma. Moreover, the growth in the assay on MDA-MB-231 breast was 17%; in the assay with RXF 393 renal, -6.63% (active); in the assay with SF-268 CNS, 46.5%; in the assay with SF-295 CNS, 2.85% (active); in the assay with SF-539 CNS, -13.2% (active); in the assay with UACC-257 melanoma, 71.4%. Further, the growth with M14 melanoma is 16.3%.
Take `CCCCCCCCCCCCCCCCCCOc1ccccc1CC(=O)OCC[N+]1(C)CCOCC1`: the growth with NCI-H23 lung was 66.5%; in the assay with NCI-H226 lung, 49.8%; in the assay with NCI-H322M lung, 79.8%; in the assay with HOP-62 NSCLC, 55.6%; with NCI-H460 lung it was 69.2%; in the assay with NCI-H522 lung, 39.9%. In addition, the growth in the assay on A549/ATCC NSCLC is 62.6%; with 786-0 renal it was 68.3%; in the assay on COLO 205 colon, 65.6%; in the assay on DU-145 prostate it was 70.8%; in the assay with K-562 leukemia, 58%; in the assay on MALME-3M melanoma it was 67.2%. Also, the growth with MDA-MB-231 breast was 49.8%; in the assay with RXF 393 renal, 1.62% (active); in the assay with SF-268 CNS, 36.2%; in the assay with SF-295 CNS, 87.3%; in the assay with SF-539 CNS, 71.6%; with UACC-257 melanoma, 103%. The growth with M14 melanoma is 69.9%.
As for `O=C(/C=C/c1ccc(Br)cc1)c1ccc(-n2cc(CN3CCN(c4cc5c(cc4F)c(=O)c(C(=O)O)cn5C4CC4)CC3)nn2)cc1`, the growth is 85.4% in the assay on NCI-H23 lung; 84.5% in the assay with NCI-H226 lung; 87.1% with NCI-H322M lung; 87.4% in the assay on HOP-62 NSCLC; 85.8% with NCI-H460 lung; 78.3% in the assay with NCI-H522 lung. In addition, the growth was 87.3% with A549/ATCC NSCLC; 76.7% in the assay with 786-0 renal; 107% with COLO 205 colon; 78.9% in the assay with DU-145 prostate; 51.5% in the assay on K-562 leukemia; 102% in the assay on MALME-3M melanoma. Also, the growth is 80.1% with MDA-MB-231 breast; 88.4% in the assay with RXF 393 renal; 72.6% in the assay with SF-268 CNS; 87.6% with SF-295 CNS; 83% in the assay on SF-539 CNS; 95.8% in the assay with UACC-257 melanoma. Besides, in the assay on M14 melanoma, the growth is 87%.
For the compound `CC1(C)CC[C@]2(C(=O)O)CC[C@]3(C)C(=CC[C@@H]4[C@@]5(C)C[C@@H](Cc6cn([C@@H]7O[C@H](CO)[C@@H](O)[C@H](O)[C@H]7O)nn6)[C@H](O)C(C)(C)[C@@H]5CC[C@]43C)[C@@H]2C1`, the growth in the assay with NCI-H23 lung was 104%; with NCI-H226 lung, 98.3%; in the assay with HOP-62 NSCLC it was 89.2%; in the assay on NCI-H460 lung it was 106%; in the assay on HOP-92 NSCLC it was 102%; in the assay with NCI-H522 lung, 106%. Also, the growth in the assay with A549/ATCC NSCLC is 85%; with 786-0 renal it was 95.8%; in the assay with COLO 205 colon it was 113%; with DU-145 prostate it was 112%; with K-562 leukemia it was 90%; with MALME-3M melanoma it was 112%. Further, the growth in the assay on MDA-MB-231 breast is 97.2%; in the assay with RXF 393 renal, 106%; in the assay with SF-268 CNS it was 103%; in the assay with SF-295 CNS, 99.3%; in the assay on SF-539 CNS, 101%; with UACC-257 melanoma it was 88.8%. In addition, the growth in the assay with M14 melanoma is 97.5%.
`CSCCC(NC(=O)c1ccccc1)C(=O)N/N=C1\S/C(=C/c2ccc(Cl)cc2)C(=O)N1C` (stereo unspecified): the growth with NCI-H23 lung was 90%; with NCI-H226 lung it was 86.9%; with HOP-62 NSCLC, 33.9%; in the assay on NCI-H460 lung it was 95.9%; in the assay on HOP-92 NSCLC, 70.8%; in the assay with NCI-H522 lung, 80.7%. The growth with A549/ATCC NSCLC was 79.9%; in the assay on 786-0 renal, 91.4%; in the assay with COLO 205 colon, 101%; in the assay on DU-145 prostate, 75.1%; in the assay on K-562 leukemia, 41.6%; in the assay with MALME-3M melanoma, 83.3%. The growth with MDA-MB-231 breast was 75.6%; in the assay with RXF 393 renal, 75.5%; with SF-268 CNS, 74.1%; in the assay on SF-295 CNS it was 75.2%; in the assay with SF-539 CNS it was 93.5%; with UACC-257 melanoma, 89.8%. Further, the growth in the assay with M14 melanoma was 86.6%.
For the compound `CC1COCC(C)N1C1=C(Cl)C(=O)c2ccccc2C1=O` (stereo unspecified), the growth in the assay with NCI-H23 lung was 63%; in the assay with NCI-H226 lung, 97.3%; in the assay on NCI-H322M lung it was 94%; with HOP-62 NSCLC, 99.2%; with NCI-H460 lung it was 104%; in the assay with NCI-H522 lung, 36.3%. Moreover, the growth is 97.1% in the assay on A549/ATCC NSCLC; 102% with 786-0 renal; 104% in the assay with COLO 205 colon; 97.9% in the assay with DU-145 prostate; 0.947% (active) in the assay with K-562 leukemia; 75.3% with MALME-3M melanoma. Further, the growth is 67.4% in the assay with MDA-MB-231 breast; 61.3% in the assay with RXF 393 renal; 90.8% in the assay with SF-268 CNS; 102% with SF-295 CNS; 104% with SF-539 CNS; 37.1% with UACC-257 melanoma. For the same compound, the growth in the assay on M14 melanoma is 80.6%.
`O=C(Nc1ccccc1)c1sc(-c2ccccc2)cc1O`: the growth was 83.3% with NCI-H23 lung; 94.9% with NCI-H226 lung; 112% in the assay with HOP-62 NSCLC; 92.5% in the assay on NCI-H460 lung; 85.3% in the assay on NCI-H522 lung; 111% in the assay with A549/ATCC NSCLC. The growth in the assay on 786-0 renal was 101%; in the assay with COLO 205 colon, 113%; in the assay on DU-145 prostate, 106%; in the assay with K-562 leukemia it was 82.6%; with MALME-3M melanoma, 84.8%; in the assay with MDA-MB-231 breast, 105%. In addition, the growth in the assay on RXF 393 renal was 105%; in the assay on SF-268 CNS it was 98.1%; in the assay with SF-295 CNS, 95.3%; in the assay on SF-539 CNS, 90.8%; in the assay with UACC-257 melanoma it was 128%; in the assay with M14 melanoma it was 96.2%.
`N/C(=N\c1nc2ccccc2s1)NC(=NC1CCCCC1)NC1CCCCC1`: the growth is 30.6% in the assay with NCI-H23 lung; 77.1% in the assay with NCI-H226 lung; 67.7% in the assay with HOP-62 NSCLC; -44.4% (active) in the assay with NCI-H460 lung; -1.22% (active) with HOP-92 NSCLC; 14% in the assay on NCI-H522 lung. Besides, the growth is 45.9% with A549/ATCC NSCLC; 25.1% with 786-0 renal; -44.9% (active) in the assay on COLO 205 colon; 14.3% in the assay with DU-145 prostate; 3.16% (active) with K-562 leukemia; -70% (active) in the assay on MALME-3M melanoma. Moreover, the growth is 21.1% with MDA-MB-231 breast; -46.9% (active) with RXF 393 renal; 60% with SF-268 CNS; -34.9% (active) with SF-295 CNS; -44.7% (active) in the assay on SF-539 CNS; -52.6% (active) with UACC-257 melanoma. For the same compound, the growth in the assay with M14 melanoma is -55.8% (active).
